The values that follow come from PubChem BioAssay.

The structures appear in SMILES notation. A number with no mark means an inactive call. For part of these data: Potency and affinity values are given separately. Calls of active or inactive are those of the source. Unless noted, no rule for the calls is given here.

Assay [1] is described as follows: antimalarial activity against Dd2 strain (AID 2302;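 active = growth inhibition above 50% at the single 2 µM test dose, taken to imply half-maximal potency below 2 µM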;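 also: 0% = DMSO untreated growth and 100% = chloroquine plus artemisinin killed control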). The following applies: P. falciparum Dd2 in RBCs, LDH growth readout, 72 h; at 2 µM; hits give high values.
Assay [2] is described as follows: HepG2 cytotoxicity, primary screen, cytotoxicity control for P. falciparum antimalarial project, cell-based, ATP luminescence (AID 2303;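 active = inhibition above 50%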;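 also: 0% = DMSO wells and 100% = digitonin-killed cells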). The conditions noted are these: HepG2 viability, 24-48 h, at 10 µM, hits give high values.
Assay [3] has as its target L-lactate dehydrogenase (Plasmodium falciparum (isolate CDC / Honduras)) (UniProt Q27743). As to the kind of experiment: PfLDH activity inhibition – cell lysate, 3D7 strain, counter-screen for P. falciparum growth inhibition project (AID 2304).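 Also: 0% = vehicle and 100% = reference inhibitor.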 The conditions noted are these: P. falciparum 3D7 crude extract, LDH APAD/NBT absorbance; at 2 µM; hits give high values. (In general: Counterscreens check selectivity or assay interference.)

Assay [4] in a line: inhibition of 3D7 malaria parasite growth – strain 3D7 (AID 2306).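 Also: 0% = DMSO wells and 100% = chloroquine plus artemisinin control wells.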 The conditions noted are these: P. falciparum 3D7 erythrocytic growth, LDH absorbance, 72 h; at 2 µM; hits give high values.
In assay [5] the target is Calcium-dependent protein kinase 1 (Plasmodium falciparum (isolate 3D7)) (UniProt P62344). As to the kind of experiment: PfCDPK1 kinase inhibitors, biochemical, TCAMS library (AID 1159585; cut-off not given, nearly all actives have IC50 up to about 0.98 µM;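 also: inhibitors leave more ATP so luminescence rises with inhibition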). The following applies: recombinant PfCDPK1, Kinase-Glo ATP depletion luminescence.
Chain of Calcium-dependent protein kinase 1 (Plasmodium falciparum (isolate 3D7)) (P62344 whole entry, looked up): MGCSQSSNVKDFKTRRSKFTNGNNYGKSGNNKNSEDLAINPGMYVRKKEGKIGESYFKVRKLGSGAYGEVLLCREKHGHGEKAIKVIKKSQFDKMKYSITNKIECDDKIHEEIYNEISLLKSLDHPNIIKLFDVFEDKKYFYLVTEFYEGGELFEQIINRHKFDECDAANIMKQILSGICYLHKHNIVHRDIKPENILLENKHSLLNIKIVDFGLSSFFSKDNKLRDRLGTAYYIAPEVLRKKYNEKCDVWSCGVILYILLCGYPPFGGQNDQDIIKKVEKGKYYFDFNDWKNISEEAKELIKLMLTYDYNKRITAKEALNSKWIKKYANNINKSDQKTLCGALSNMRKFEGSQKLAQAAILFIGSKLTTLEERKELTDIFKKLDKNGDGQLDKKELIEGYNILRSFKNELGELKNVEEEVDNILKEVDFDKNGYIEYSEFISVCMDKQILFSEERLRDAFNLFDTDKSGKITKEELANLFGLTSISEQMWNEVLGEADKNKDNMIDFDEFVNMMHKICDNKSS
The target in assay [6] is Plasmodium falciparum protein kinase 6 (PK6, PF3D7_1337100) (UniProt Q8IDW1). As to the kind of experiment: PfPK6 kinase inhibitors, biochemical, TCAMS library (AID 1159586). The conditions noted are these: recombinant PfPK6, Kinase-Glo ATP depletion luminescence. On the technique in general: Kinase-Glo measures the ATP left after a reaction by luminescence.
Chain of Plasmodium falciparum protein kinase 6 (PK6, PF3D7_1337100) (Q8IDW1 1-305): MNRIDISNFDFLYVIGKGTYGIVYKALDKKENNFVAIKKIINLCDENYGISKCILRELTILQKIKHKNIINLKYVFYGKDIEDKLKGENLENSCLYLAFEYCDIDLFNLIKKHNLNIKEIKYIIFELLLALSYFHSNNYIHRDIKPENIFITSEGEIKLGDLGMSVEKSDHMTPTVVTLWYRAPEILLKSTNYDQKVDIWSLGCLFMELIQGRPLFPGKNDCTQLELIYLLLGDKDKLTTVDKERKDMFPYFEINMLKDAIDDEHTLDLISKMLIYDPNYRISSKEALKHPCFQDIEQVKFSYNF
Assay [7] concerns the target Protein kinase 7 (PK7), Plasmodium falciparum 3D7 (PF3D7_0213400) (UniProt Q7YTF7). As to the kind of experiment: inhibition of Plasmodium PK7 catalytic activity – biochemical, TCAMS antimalarial set, Kinase-Glo luminescence (AID 1159587). The following applies: recombinant PfPK7, Kinase-Glo ATP depletion luminescence.
For assay [8], the target named is Calcium-dependent protein kinase 4 (Plasmodium falciparum (isolate 3D7)) (UniProt Q8IBS5). As to the kind of experiment: PfCDPK4 kinase inhibitors, biochemical, TCAMS library (AID 1159588; cut-off not given, nearly all actives have IC50 up to about 0.91 µM). The conditions noted are these: recombinant PfCDPK4, Kinase-Glo ATP depletion luminescence.
Chain of Calcium-dependent protein kinase 4 (Plasmodium falciparum (isolate 3D7)) (Q8IBS5 whole entry, looked up): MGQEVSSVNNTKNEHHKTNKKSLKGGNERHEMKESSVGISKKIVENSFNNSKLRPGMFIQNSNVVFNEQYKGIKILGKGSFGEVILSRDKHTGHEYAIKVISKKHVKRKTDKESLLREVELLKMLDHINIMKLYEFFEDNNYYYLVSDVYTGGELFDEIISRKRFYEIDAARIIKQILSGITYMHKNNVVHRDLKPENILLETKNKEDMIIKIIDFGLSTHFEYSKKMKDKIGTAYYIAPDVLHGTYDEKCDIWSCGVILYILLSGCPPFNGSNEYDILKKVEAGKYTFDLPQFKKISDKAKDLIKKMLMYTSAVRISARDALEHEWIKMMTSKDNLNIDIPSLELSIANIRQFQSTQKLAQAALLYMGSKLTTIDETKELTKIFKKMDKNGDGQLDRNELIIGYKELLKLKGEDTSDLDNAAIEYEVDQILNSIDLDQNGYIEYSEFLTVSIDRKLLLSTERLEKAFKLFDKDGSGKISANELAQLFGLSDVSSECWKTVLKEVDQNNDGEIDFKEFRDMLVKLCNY

Chain of L-lactate dehydrogenase (Plasmodium falciparum (isolate CDC / Honduras)) (Q27743 whole entry, looked up): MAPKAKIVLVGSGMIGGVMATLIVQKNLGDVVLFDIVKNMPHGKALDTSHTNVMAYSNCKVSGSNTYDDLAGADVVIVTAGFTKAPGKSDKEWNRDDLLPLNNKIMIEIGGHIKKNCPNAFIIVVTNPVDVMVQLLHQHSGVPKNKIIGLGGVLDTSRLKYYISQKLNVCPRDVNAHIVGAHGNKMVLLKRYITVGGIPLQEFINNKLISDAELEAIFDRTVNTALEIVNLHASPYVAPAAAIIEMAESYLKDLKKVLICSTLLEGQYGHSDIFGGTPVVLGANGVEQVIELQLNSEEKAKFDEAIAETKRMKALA
Chain of Protein kinase 7 (PK7), Plasmodium falciparum 3D7 (PF3D7_0213400) (Q7YTF7 1-343): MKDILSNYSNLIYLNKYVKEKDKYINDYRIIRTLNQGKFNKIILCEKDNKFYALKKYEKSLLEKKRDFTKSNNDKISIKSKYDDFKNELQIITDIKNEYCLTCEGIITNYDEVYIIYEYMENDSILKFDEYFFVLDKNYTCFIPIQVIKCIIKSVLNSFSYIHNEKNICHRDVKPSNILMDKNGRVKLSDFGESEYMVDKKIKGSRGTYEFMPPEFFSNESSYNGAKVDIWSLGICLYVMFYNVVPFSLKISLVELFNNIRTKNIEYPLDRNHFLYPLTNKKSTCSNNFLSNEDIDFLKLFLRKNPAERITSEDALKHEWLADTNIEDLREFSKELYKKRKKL

As to `Cc1cccc(CCNC(=O)c2cc(Br)cc(N3CCN(c4ccncc4)CC3)c2)c1`, the growth inhibition is 53% (active) in assay [1] and 96% (active) in assay [4]. For the same molecule, the inhibition (usually the relative decrease from the control value, in per cent) in assay [2] was 48%; in assay [3], 0%. The outcome in assay [5], in assay [6], in assay [7] and in assay [8] was inactive.

As to `Cc1cc(=O)c(-c2ccc(Oc3ccc(OC(F)(F)F)cc3)cc2)c(C)[nH]1`, the growth inhibition is 61% (active) in assay [1] and 93% (active) in assay [4]. In assay [3], the inhibition is 0%. The outcome in assay [5], in assay [6], in assay [7] and in assay [8] was inactive.

In the case of `Nc1nc(N)c2c(ccc3nn(Cc4ccccc4)cc32)n1`, the results for the growth inhibition in assay [1] and in assay [4] were 88% (active) and 97% (active), respectively. In addition, the inhibition in assay [3] is 0%. Moreover, the result in assay [5], in assay [6], in assay [7] and in assay [8] was inactive.

With `O=C(CCCCCNC(=O)c1ccc(O)c(-c2ccc(Cl)c(Cl)c2)c1)NCc1cccc2ccccc12`, the growth inhibition in assay [1] is 15%; in assay [4], 99% (active). Besides, the results for the inhibition in assay [2] and in assay [3] were 2% and -2%, respectively. Moreover, the result in assay [5], in assay [6], in assay [7] and in assay [8] was inactive.

Turning to `CC(=O)N1N=C(c2ccc(F)cc2)Sc2c1nc(C1CCCCC1)n2C(C)=O`, the growth inhibition in assay [1] is 9%; in assay [4], 92% (active). Moreover, the inhibition in assay [2] and in assay [3] was 4% throughout. Further, the outcome in assay [5], in assay [6], in assay [7] and in assay [8] was inactive.

Take `COc1cc2c(cc1OC)C(C)(C)CN1Cc3c(c(CO)c(OC)c(OC)c3OC)CC21` (configuration not stated): the figures for the growth inhibition in assay [1] and in assay [4] were 9% and 95% (active), respectively. In addition, the inhibition in assay [3] is 2%. Further, the result in assay [5], in assay [6], in assay [7] and in assay [8] was inactive.

For `Cc1[nH]c(C)c(-c2ccc(Oc3ccc(Cl)cc3)cc2)c(=O)c1Cl`, the values for the growth inhibition in assay [1] and in assay [4] were 16% and 91% (active), respectively. The inhibition in assay [3] was -3%. The outcome in assay [5], in assay [6], in assay [7] and in assay [8] was inactive.

For `CCCCC#Cc1cnc2nc(N)[nH]c(=O)c2n1`, the growth inhibition is 2% in assay [1] and 89% (active) in assay [4]. Further, in assay [3], the inhibition was 0%. Moreover, the outcome in assay [5], in assay [6], in assay [7] and in assay [8] was inactive.

For `COc1ccc(C2C(C(=O)OC3CCCCC3)=C(C)NC3=C2C(=O)CCC3)cc1Br` (configuration not stated), the growth inhibition in assay [1] is 94% (active); in assay [4], 95% (active). In addition, the inhibition in assay [2] was 7%; in assay [3], -7%. In addition, the outcome in assay [5], in assay [6], in assay [7] and in assay [8] was inactive.

Take `CCOC(=O)c1c(C)n(-c2ccc(Cl)cc2)c2ccc(OC(=O)C=Cc3ccccc3)cc12`: the growth inhibition in assay [1] was 92% (active); in assay [4], 99% (active). Also, the inhibition in assay [2] was 3%; in assay [3], -2%. Further, the result in assay [5], in assay [6], in assay [7] and in assay [8] was inactive.

For `CC(=NNC(=S)NCCc1ccccn1)c1ccccn1`, the results for the growth inhibition in assay [1] and in assay [4] were 95% (active) and 100% (active), respectively. Moreover, in assay [3], the inhibition is -3%. The outcome in assay [5], in assay [6], in assay [7] and in assay [8] was inactive.

As to `Nc1nc(N)c2c(ccc3c2ccn3Cc2ccc(Br)cc2)n1`, the growth inhibition in assay [1] was 98% (active); in assay [4], 101% (active). Besides, the inhibition in assay [3] is -13%. Further, the result in assay [5], in assay [6], in assay [7] and in assay [8] was inactive.

With `Nc1nc(N)c2c(Oc3cccc(Cl)c3)cccc2n1`, the growth inhibition in assay [1] is 7%; in assay [4], 97% (active). The inhibition in assay [3] was -7%. The result in assay [5], in assay [6], in assay [7] and in assay [8] was inactive.

With `Nc1nc(N)c2c(n1)CCc1cc(Br)ccc1-2`, the growth inhibition is 4% in assay [1] and 87% (active) in assay [4]. The inhibition in assay [3] was 6%. The result in assay [5], in assay [6], in assay [7] and in assay [8] was inactive.

With `Nc1nc(N)c2c(Oc3cc(Cl)c(Cl)c(Cl)c3)cccc2n1`, the growth inhibition in assay [1] is 92% (active); in assay [4] it was 101% (active). Moreover, the inhibition in assay [3] was 4%. The outcome in assay [5], in assay [6], in assay [7] and in assay [8] was inactive.

In the case of `COc1ccc(NC(=O)[C@H](Cc2ccccc2)Nc2cc(C)nc(NCCc3cccs3)n2)cc1`, the results for the growth inhibition in assay [1] and in assay [4] were 83% (active) and 100% (active), respectively. For the same molecule, the values for the inhibition in assay [2] and in assay [3] were 12% and -2%, respectively. In addition, the result in assay [5], in assay [6], in assay [7] and in assay [8] was inactive.

On to `CCNC(=O)CCc1cccc(Br)c1`, for which the growth inhibition in assay [1] is 54% (active); in assay [4], 89% (active). In addition, the inhibition in assay [3] is 6%. The outcome in assay [5], in assay [6], in assay [7] and in assay [8] was inactive.

On to `COc1cccc2c(O)c(CNC3CCCCC3)ccc12`, for which the results for the growth inhibition in assay [1] and in assay [4] were 98% (active) and 100% (active), respectively. For the same molecule, the inhibition in assay [3] is 3%. Besides, the result in assay [5], in assay [6], in assay [7] and in assay [8] was inactive.

For the molecule `NC(N)=NC(=O)Nc1ccc(Cl)c(C(F)(F)F)c1`, the growth inhibition in assay [1] was 13%; in assay [4] it was 100% (active). For the same molecule, the inhibition in assay [3] was 3%. Besides, the result in assay [5], in assay [6], in assay [7] and in assay [8] was inactive.

On to `CC(C)NCc1ccc(-c2ccc(NC(=O)c3ccc(C#N)cc3)cc2)cc1`, for which the growth inhibition in assay [1] was 0%; in assay [4], 90% (active). Besides, the figures for the inhibition in assay [2] and in assay [3] were 23% and -2%, respectively. Besides, the outcome in assay [5], in assay [6], in assay [7] and in assay [8] was inactive.
